Drawing on PubChem BioAssay (NCI), this text covers growth for 40 molecules.

The panel holds about 83,000 compounds, 20% with a hit somewhere; the sample as a whole holds those more often.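 Note: values are percent growth. 100 is the growth of untreated cells, values between 100 and 0 indicate rising inhibition; between -100 and 0 indicates cell death.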 Activity calls are given as the source filed them. How the source made its calls: active means growth percent below 10; inactive means the rest.

This experiment deals with MDA-MB-468 breast. Kind of experiment: NCI-60 one-dose screen, 48 h (100 = growth as untreated, 0 = no growth, -100 = all killed). To be noted: 10 µM unless noted.
With `O=C1OCC2=C1C(c1cccc(F)c1)c1cc3c(cc1N2CCO)OCCO3` (stereo not given), the growth was -8.31% (active).
Next, `COc1cc(/C=C2\CN(S(=O)(=O)c3ccc(C)cc3)C/C(=C\c3cc(CN4CCCC4)c(O)c(OC)c3)C2=O)cc(CN2CCCC2)c1O`: -11.9% (active); `COc1c(NC[C@H]2OC(O)[C@H](O)[C@@H](O)[C@@H]2O)c(=O)c1=O` (stereo not given in full): 94.1% (inactive).
Next, `COc1ccc(C2=Nn3c(NN)nnc3SC2)cc1`: 106% (inactive).
Take `O=C1/C(=C/c2ccccc2)CN(C(=O)c2cccnc2)C/C1=C\c1ccccc1`: the growth is -49.2% (active).
With `O=C1c2ccccc2C(=O)c2c(N=Nc3sc(=O)[nH]c3S)cccc21`, the growth is 104% (inactive).
`COc1ccc2nc(-c3ccccc3)cc(C(C)=O)c2c1`: the growth was 68% (inactive).
Take `Clc1cc(Cl)cc(Nc2ccc3c(OCCCN4CCOCC4)cccc3n2)c1`: the growth is 20.6% (inactive).
Next, `CC(=O)NCCSC(=O)C(=O)SCCNC(C)=O`: 103% (inactive); `Cc1ncc(C(=O)Nc2ccc(CN3CCN(C)CC3)c(C(F)(F)F)c2)cc1C#Cc1c(N)ncc2ccc(F)cc12`: 48.2% (inactive); `CN[C@@H](CCCNC(N)=NC/C=C(/C)CCC=C(C)C)C(=O)N(C)[C@@H](CCCNC(N)=NCC=C(C)C)C(=O)N[C@H](C)[C@H](OS(=O)(=O)O)c1ccc(OS(=O)(=O)O)c(COS(=O)(=O)O)c1`: 97.3% (inactive).
Next, `COc1cc(/C=C2\CCCC3C2=Nc2ccccc2NC3c2cc(OC)c(OC)c(OC)c2)cc(OC)c1OC` (stereo not given): -6.85% (active).
As for `O=C(CSc1nc2sc3c(c2c(=O)n1-c1ccc(Cl)cc1)CCCC3)NNC(=O)Nc1cccc(C(F)(F)F)c1`, the growth was 8.29% (active).
Next, `CN(C)c1ccc(/C=C/C(=O)c2ccc(NC(N)=O)cc2)cc1`: 81% (inactive); `c1ccc2c[n+](Cc3ccc4ccccc4n3)ccc2c1`: -0.701% (active); `CCCCc1n(Cc2ccc3ccccc3c2)cc[n+]1Cc1ccc2ccccc2c1`: -55.2% (active).
As to `N#Cc1c(-c2cccs2)cc(-c2cnccn2)nc1SCC(=O)N/N=C/c1ccncc1`, the growth is 103% (inactive).
With `N#C/C(=C\c1cccc2cnccc12)N1N=NC2C=CC=CC21` (stereo not given), the growth was 32.9% (inactive).
Next, `COc1cc(OC)c(/C=C/C(=O)c2ccc(Nc3ncnc4ccccc34)cc2)c(OC)c1`: -34.8% (active); `CC(=O)Nc1ccc(Sc2ccc([N+](=O)[O-])o2)cc1`: 4.76% (active).
The figure for `N=C(N)c1ccc(-c2ccc(-c3cccs3)s2)s1` is -90.3% (active).
The figure for `COc1cccc(C(=O)Cn2cc(/C=C(\C#N)S(=O)(=O)c3ccccc3)c3ccccc32)c1` is 104% (inactive).
Turning to `CC1=C([Se]CC(OC(=O)[C@@H](CO)NC(=O)OC(C)(C)C)C(=O)NC(C)(C)C)C(=O)c2ccccc2C1=O` (stereo not given in full), the growth is -74.2% (active).
For the molecule `COc1ccc(CCN2C(=O)/C(=C/c3nc(CO)cs3)SC2=S)cc1`, the growth is 27% (inactive).
`CCCCC1=C(P(=O)(O)O)N[C@H](C(=O)O)CS1`: the growth was 89.1% (inactive).
Regarding `COc1ccc(CCN2CCC(Nc3nc4ccccc4n3Cc3ccc(F)cc3)CC2)cc1`, the growth is -84.1% (active).
With `O=C(NC(=S)N1CC=CCC1)c1ccccc1`, the growth is 121% (inactive).
For the molecule `Cc1cccc(CNc2c3ccccc3nc3ccccc23)c1`, the growth is -0.391% (active).
The figure for `CN1C(=O)N(C)C2C1NN=c1s/c(=C\c3ccccc3)c(=O)n12` (stereo not given) is 23.8% (inactive); for `CCc1n(Cc2ccc3ccccc3c2)c2ccccc2[n+]1Cc1ccc2ccccc2c1` it is 5.98% (active).
`C[C@]12CCC(=O)C[C@H]1CC[C@@H]1[C@@H]2CC[C@@]2(C)[C@H]1CC[C@]2(O)C(=O)CO`: the growth was 99.8% (inactive).
The figure for `COc1ccc(C(=O)c2cc(F)c(F)c(OC)c2F)cc1OC(=O)CCl` is 61.3% (inactive).
Take `CCCCCCCCOC(=O)C(C)OC(=O)OCCOCCOC(=O)OC(C)C(=O)OCCCCCCCC` (stereo not given): the growth is 98.6% (inactive).
The figure for `C#C[C@@]1(O)[C@@H](CO)O[C@@H](n2cc(-c3ccco3)c3c(N)ncnc32)[C@@H]1O` is 49.5% (inactive); for `O=C1C=CC(=O)N1c1ccccn1` it is 114% (inactive); for `C=C1CCC2C3(C)COC(c4ccccc4)OC3CCC2(C)C1C/C=C1/C(=O)OCC1OC(C)=O` (stereo not given) it is 53% (inactive).
The figure for `O=C(CNc1nc(-c2cccc([N+](=O)[O-])c2)cs1)Nc1cccc([N+](=O)[O-])c1` is 14.3% (inactive); for `CCNC(=O)N1CCc2c(Br)c3c(c(OC)c2C1Cc1ccc(OC)cc1)OCO3` (stereo not given) it is 19.2% (inactive).
Regarding `CO/C=C/C(=O)c1cc2cnc3c(=N)cc(NC(=O)C(C)C)c([nH]1)c23`, the growth is -54.9% (active).
Next, `COc1cc(-c2cc(/C=C3\C(=O)Nc4ccccc43)[nH]n2)cc(OC)c1OC`: 82% (inactive).
